# Records with an inconclusive call do not appear. Calls of active or inactive are those of the source. Calls follow the shape of the dose curve; as a rule, active = well fitted activation curve with a large enough effect in the repeat runs; inconclusive = weak or mixed curves; inactive = no such curve, though single readings can be large or run the other way.
# Target: Nuclear receptor subfamily 1 group I member 2 (Homo sapiens) (UniProt O75469)
# Experiment: Human pregnane X receptor (PXR) small molecule agonists, qHTS assay (AID 1346982); also: nearly all actives have a fitted effect of over 35% in size
# Conditions: PXR-Luc HepG2, CYP3A4 luciferase reporter, 24 h; series mostly up to 92.4 µM; activation: at the top concentration
# Text: National Center for Advancing Translational Sciences [NCATS]
# NIH Chemical Genomics Center [NCGC]
# U.S. Environmental Protection Agency [EPA]
# National Institutes of Environmental Health Sciences [NIEHS]
# National Toxicology Program [NTP]
# The human pregnane X receptor (hPXR) regulates the expression of several drug metabolizing enzymes and induction of these proteins is a major mechanism for developing drug resistance in cancer. One such key enzyme catalyzing the drug metabolism is cytochrome P450 3A4 (CYP3A4). Changes in CYP3A4 expression affect drug metabolism, thereby reducing the therapeutic efficacy and altering toxicological response to a drug and which finally causes adverse drug interaction. To screen Tox21 libraries for compounds that activate hPXR-mediated CYP3A4 gene expression, PXR-Luc HepG2 cells were used.
# PXR-Luc HepG2 cells were dispensed at 2,000 per well in 5uL of assay medium containing 5% charcoal-stripped FBS into white solid bottom 1536-well plates (Corning Life Sciences, Corning, NY) using a Multidrop Combi (Thermo Scientific, Waltham, MA) dispenser. The assay plates were incubated at 37 C and 5% CO2 for 5hr, and then 23nL of compounds dissolved in DMSO and positive control were transferred using a Pintool station (Wako, San Diego, CA). The assay plates were incubated at 37C and 5% CO2 for 24hr. For luciferase read, 4uL of ONE-Glo reagent (Promega Corporation, Madison, WI) was added to each well of the assay plates using Flying Reagent Dispenser (FRD, Aurora Discovery, San Diego, CA) and incubated the assay plates at room temperature for 30min. The luminescence signal was quantified using a ViewLux plate reader (Perkin Elmer, Shelton, CT).
# % is scaled to controls: 0 for no effect and ±100 for the full control effect; potency is read from the fitted curve at half-maximal effect.
# Nuclear receptor subfamily 1 group I member 2 (Homo sapiens), sequence (O75469 whole entry, looked up): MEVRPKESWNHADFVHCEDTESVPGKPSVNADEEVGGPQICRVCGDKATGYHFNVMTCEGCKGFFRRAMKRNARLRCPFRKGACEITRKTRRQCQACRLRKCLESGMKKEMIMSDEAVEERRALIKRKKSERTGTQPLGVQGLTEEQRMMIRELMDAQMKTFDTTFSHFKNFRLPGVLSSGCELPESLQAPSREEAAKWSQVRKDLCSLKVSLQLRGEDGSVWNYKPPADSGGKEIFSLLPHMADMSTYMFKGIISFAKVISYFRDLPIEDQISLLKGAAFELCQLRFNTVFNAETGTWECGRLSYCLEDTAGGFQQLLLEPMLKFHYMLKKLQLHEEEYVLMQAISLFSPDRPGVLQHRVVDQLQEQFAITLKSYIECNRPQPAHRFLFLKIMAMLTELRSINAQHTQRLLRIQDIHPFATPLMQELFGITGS
SMILES,activation,Potency
CCCCCCCC(C)=O,-3.1% (inactive),
COC(=O)[C@]1(C)CCC[C@@]2(C)[C@H]1CC=C1C=C(C(C)C)CC[C@@H]12,,17.2 µM (active)
CN1CN(C)CN(C)C1,4.34% (inactive),
OCCCc1cccnc1,-0.657% (inactive),
CCOC(=O)CN,2.14% (inactive),
CO[Si](CCC1CCC2OC2C1)(OC)OC (stereo not given),3.17% (inactive),
CCC(C)C(=O)OC (stereo not given),6.83% (inactive),
C=CC(C)C#N (stereo not given),11.2% (inactive),
OCCCS,4.62% (inactive),
CCCCCCCCCCCCCCNCCO,21.2% [at 42.5 µM] (inactive),
O=C1c2c(O)ccc([N+](=O)[O-])c2C(=O)c2c([N+](=O)[O-])ccc(O)c21,-78% (inactive),
CCc1cccc(C)c1,5.71% (inactive),
CCCCCCCCCCc1ccccc1,8.84% (inactive),
CC(=O)OC1CCCCC1,9.12% (inactive),
COc1ccccc1OCCNCC(O)COc1cccc2[nH]c3ccccc3c12 (stereo not given),,8.41 µM (active)
CC(COC(=O)c1ccccc1)OC(=O)c1ccccc1 (stereo not given),5.05% (inactive),
Brc1ccccn1,-1.37% (inactive),
CCO[Si](CCCSSSSCCC[Si](OCC)(OCC)OCC)(OCC)OCC,19.9% (inactive),
CNC(=O)c1cc(Oc2ccc(NC(=O)Nc3ccc(Cl)c(C(F)(F)F)c3)cc2)ccn1,-2.83% [at 42.5 µM] (inactive),
CCCCCCCCCCCCCC[n+]1ccccc1,,8.63 µM (active)

SMILES,activation,Potency
C=CC(=C)CC/C=C(\C)CCC=C(C)C,8.17% [at 19 µM] (inactive),
CCOC(=O)COc1ccc(C)cc1,28.6% (inactive),
CCCCCCCC(OC)OC,0.843% [at 42.5 µM] (inactive),
CCOC(=O)CC(C)O (stereo not given),10.3% (inactive),
CCOB(OCC)OCC,2.55% (inactive),
C=C(C)C(=O)OCCC[Si](Cl)(Cl)Cl,4.95% (inactive),
CC(=O)OC(OC(C)=O)c1ccc([N+](=O)[O-])o1,,24.8 µM (active)
CO[Si](CCCNCCNCCN)(OC)OC,-3.77% (inactive),
CCc1ccc(C)nc1,12.7% (inactive),
O=CC1CC1,11% (inactive),
COc1cccc(O)c1,1.48% (inactive),
CC[N+](CC)(CC)Cc1ccccc1,3.33% (inactive),
O=S(=O)(O)CCCN1CCOCC1,-0.167% (inactive),
c1ccc(Sc2ccccc2)cc1,17.4% (inactive),
SCCCCCCCCS,13.6% (inactive),
CC(=O)Oc1ccc(C2(c3ccc(OC(C)=O)cc3)C(=O)Nc3ccccc32)cc1,7.35% [at 42.5 µM] (inactive),
Cc1ccc(-n2[nH]c(C)c(N=Nc3cccc(-c4cccc(C(=O)O)c4)c3O)c2=O)cc1C,26.1% [at 42.5 µM] (inactive),
Cn1cnc2ncnc(N)c21,4.78% [at 42.5 µM] (inactive),
CCN(CC)CCCN(c1ccccc1)C1Cc2ccccc2C1,8.53% [at 42.5 µM] (inactive),
C=CC(=C)CCC=C(C)C,3.21% (inactive),

# From PubChem BioAssay (Tox21)
